Assay results from the supplement of paper PMC7411054.
Where a name gives a salt, the structure may show the parent alone.

How the values were obtained:
Test in all cases: phenotypically active (imaging signature differs from DMSO and reproducible) at any of 0.3-9 uM (binary (1 = active, 0 = inactive)); higher = active
Conditions in all cases: treatment time: 24 h
A549-ACTB-RAB5A = tested on: A549-ACTB-RAB5A
Procedure, shortened: (§1)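 Phenotypic activity depended on meeting both a deviation and a reproducibility criterion. The fifteen gene-edited A549, HepG2 and WPMY1 reporter lines were treated at 0.3, 1, 3 or 9 µM for 24 h, four wells each, then imaged live with features normalised to solvent control wells. Deviation required ≥3 of 4 wells past the 95th percentile of control Euclidean distances, and reproducibility a median replicate Pearson correlation above the 95th percentile of non-replicates.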

A549-CANX-COX4 = tested on: A549-CANX-COX4
Procedure, shortened: as §1

A549-GM130-SQSTM1 = tested on: A549-GM130-SQSTM1
Procedure, shortened: as §1

A549-TP53BP1-CLTA = tested on: A549-TP53BP1-CLTA
Procedure, shortened: as §1

A549-TUBA1B-RELA = tested on: A549-TUBA1B-RELA
Procedure, shortened: as §1

HepG2-ACTB-RAB5A = tested on: HepG2-ACTB-RAB5A
Procedure, shortened: as §1

HepG2-CANX-COX4 = tested on: HepG2-CANX-COX4
Procedure, shortened: as §1

HepG2-GM130-SQSTM1 = tested on: HepG2-GM130-SQSTM1
Procedure, shortened: as §1

HepG2-TP53BP1-CLTA = tested on: HepG2-TP53BP1-CLTA
Procedure, shortened: as §1

HepG2-TUBA1B-RELA = tested on: HepG2-TUBA1B-RELA
Procedure, shortened: as §1

WPMY1-ACTB-RAB5A = tested on: WPMY1-ACTB-RAB5A
Procedure, shortened: as §1

WPMY1-CANX-COX4 = tested on: WPMY1-CANX-COX4
Procedure, shortened: as §1

WPMY1-GM130-SQSTM1 = tested on: WPMY1-GM130-SQSTM1
Procedure, shortened: as §1

WPMY1-TP53BP1-CLTA = tested on: WPMY1-TP53BP1-CLTA
Procedure, shortened: as §1

WPMY1-TUBA1B-RELA = tested on: WPMY1-TUBA1B-RELA
Procedure, shortened: as §1

Measured: phenotypically active

CN1C(CC(O)c2ccccc2)CCCC1CC(O)c1ccccc1 (stereo not given) [Lobelanidine hydrochloride]
inactive: A549-ACTB-RAB5A 0 | A549-CANX-COX4 0 | A549-GM130-SQSTM1 0 | A549-TP53BP1-CLTA 0 | A549-TUBA1B-RELA 0 | HepG2-ACTB-RAB5A 0 | HepG2-CANX-COX4 0 | HepG2-GM130-SQSTM1 0 | HepG2-TP53BP1-CLTA 0 | HepG2-TUBA1B-RELA 0 | WPMY1-ACTB-RAB5A 0 | WPMY1-CANX-COX4 0 | WPMY1-GM130-SQSTM1 0 | WPMY1-TP53BP1-CLTA 0 | WPMY1-TUBA1B-RELA 0

C/C=C1\C[C@@H](C)[C@](O)(CO)C(=O)OCC2=CCN3CC[C@@H](OC1=O)[C@@H]23 [Retrorsine]
inactive: A549-ACTB-RAB5A 0 | A549-CANX-COX4 0 | A549-GM130-SQSTM1 0 | A549-TP53BP1-CLTA 0 | A549-TUBA1B-RELA 0 | HepG2-ACTB-RAB5A 0 | HepG2-CANX-COX4 0 | HepG2-GM130-SQSTM1 0 | HepG2-TP53BP1-CLTA 0 | HepG2-TUBA1B-RELA 0 | WPMY1-ACTB-RAB5A 0 | WPMY1-CANX-COX4 0 | WPMY1-GM130-SQSTM1 0 | WPMY1-TP53BP1-CLTA 0 | WPMY1-TUBA1B-RELA 0

CCOC(=O)C1(c2ccccc2)CCN(C)CC1 [meperidine]
inactive: A549-ACTB-RAB5A 0 | A549-CANX-COX4 0 | A549-GM130-SQSTM1 0 | A549-TP53BP1-CLTA 0 | A549-TUBA1B-RELA 0 | HepG2-ACTB-RAB5A 0 | HepG2-CANX-COX4 0 | HepG2-GM130-SQSTM1 0 | HepG2-TP53BP1-CLTA 0 | HepG2-TUBA1B-RELA 0 | WPMY1-ACTB-RAB5A 0 | WPMY1-CANX-COX4 0 | WPMY1-GM130-SQSTM1 0 | WPMY1-TP53BP1-CLTA 0 | WPMY1-TUBA1B-RELA 0

CCN1C[C@]2(COC)CC[C@H](O)[C@@]34[C@@H]5C[C@H]6[C@H](OC(C)=O)[C@@H]5[C@](O)(C[C@@H]6OC)[C@H](C[C@H]23)[C@H]14 [Condelphine]
inactive: A549-ACTB-RAB5A 0 | A549-CANX-COX4 0 | A549-GM130-SQSTM1 0 | A549-TP53BP1-CLTA 0 | A549-TUBA1B-RELA 0 | HepG2-ACTB-RAB5A 0 | HepG2-CANX-COX4 0 | HepG2-GM130-SQSTM1 0 | HepG2-TP53BP1-CLTA 0 | HepG2-TUBA1B-RELA 0 | WPMY1-ACTB-RAB5A 0 | WPMY1-CANX-COX4 0 | WPMY1-GM130-SQSTM1 0 | WPMY1-TP53BP1-CLTA 0 | WPMY1-TUBA1B-RELA 0

CN1CCc2cc3c(cc2[C@H]1[C@@H]1OC(=O)c2c1ccc1c2OCO1)OCO3 [bicuculine]
inactive: A549-ACTB-RAB5A 0 | A549-CANX-COX4 0 | A549-GM130-SQSTM1 0 | A549-TP53BP1-CLTA 0 | A549-TUBA1B-RELA 0 | HepG2-ACTB-RAB5A 0 | HepG2-CANX-COX4 0 | HepG2-GM130-SQSTM1 0 | HepG2-TP53BP1-CLTA 0 | HepG2-TUBA1B-RELA 0 | WPMY1-ACTB-RAB5A 0 | WPMY1-CANX-COX4 0 | WPMY1-GM130-SQSTM1 0 | WPMY1-TP53BP1-CLTA 0 | WPMY1-TUBA1B-RELA 0

CC[C@H]1C[N@@]2CC[C@H]1C[C@H]2[C@@H](O)c1ccnc2ccc(O)cc12 [Hydrocupreine]
inactive: A549-ACTB-RAB5A 0 | A549-CANX-COX4 0 | A549-GM130-SQSTM1 0 | A549-TP53BP1-CLTA 0 | A549-TUBA1B-RELA 0 | HepG2-ACTB-RAB5A 0 | HepG2-CANX-COX4 0 | HepG2-GM130-SQSTM1 0 | HepG2-TP53BP1-CLTA 0 | HepG2-TUBA1B-RELA 0 | WPMY1-ACTB-RAB5A 0 | WPMY1-CANX-COX4 0 | WPMY1-GM130-SQSTM1 0 | WPMY1-TP53BP1-CLTA 0 | WPMY1-TUBA1B-RELA 0

O=C1CCC[C@@H]2[C@H]3CCCN4CCC[C@@H](CN12)[C@@H]34 [Matrine]
inactive: A549-ACTB-RAB5A 0 | A549-CANX-COX4 0 | A549-GM130-SQSTM1 0 | A549-TP53BP1-CLTA 0 | A549-TUBA1B-RELA 0 | HepG2-ACTB-RAB5A 0 | HepG2-CANX-COX4 0 | HepG2-GM130-SQSTM1 0 | HepG2-TP53BP1-CLTA 0 | HepG2-TUBA1B-RELA 0 | WPMY1-ACTB-RAB5A 0 | WPMY1-CANX-COX4 0 | WPMY1-GM130-SQSTM1 0 | WPMY1-TP53BP1-CLTA 0 | WPMY1-TUBA1B-RELA 0

N#CC(C#N)=Cc1ccc(O)c(O)c1
inactive: A549-ACTB-RAB5A 0 | A549-CANX-COX4 0 | A549-GM130-SQSTM1 0 | A549-TP53BP1-CLTA 0 | A549-TUBA1B-RELA 0 | HepG2-ACTB-RAB5A 0 | HepG2-CANX-COX4 0 | HepG2-GM130-SQSTM1 0 | HepG2-TP53BP1-CLTA 0 | HepG2-TUBA1B-RELA 0 | WPMY1-ACTB-RAB5A 0 | WPMY1-CANX-COX4 0 | WPMY1-GM130-SQSTM1 0 | WPMY1-TP53BP1-CLTA 0 | WPMY1-TUBA1B-RELA 0

O=c1cccc2n1C[C@H]1CNC[C@H]2C1 [Cytisine nitrate hydrate]
inactive: A549-ACTB-RAB5A 0 | A549-CANX-COX4 0 | A549-GM130-SQSTM1 0 | A549-TP53BP1-CLTA 0 | A549-TUBA1B-RELA 0 | HepG2-ACTB-RAB5A 0 | HepG2-CANX-COX4 0 | HepG2-GM130-SQSTM1 0 | HepG2-TP53BP1-CLTA 0 | HepG2-TUBA1B-RELA 0 | WPMY1-ACTB-RAB5A 0 | WPMY1-CANX-COX4 0 | WPMY1-GM130-SQSTM1 0 | WPMY1-TP53BP1-CLTA 0 | WPMY1-TUBA1B-RELA 0

CCN1C[C@]2(COC)CC[C@H](OC)[C@]34[C@@H]5C[C@H]6[C@H](OC)[C@@H]5[C@@]5(C[C@@H]6OC)OCO[C@@]5([C@H]13)[C@@H](O)[C@H]24 [Delcorine]
inactive: A549-ACTB-RAB5A 0 | A549-CANX-COX4 0 | A549-GM130-SQSTM1 0 | A549-TP53BP1-CLTA 0 | A549-TUBA1B-RELA 0 | HepG2-ACTB-RAB5A 0 | HepG2-CANX-COX4 0 | HepG2-GM130-SQSTM1 0 | HepG2-TP53BP1-CLTA 0 | HepG2-TUBA1B-RELA 0 | WPMY1-ACTB-RAB5A 0 | WPMY1-CANX-COX4 0 | WPMY1-GM130-SQSTM1 0 | WPMY1-TP53BP1-CLTA 0 | WPMY1-TUBA1B-RELA 0

CN(C)NC(=O)CCC(=O)O [Daminozide]
inactive: A549-ACTB-RAB5A 0 | A549-CANX-COX4 0 | A549-GM130-SQSTM1 0 | A549-TP53BP1-CLTA 0 | A549-TUBA1B-RELA 0 | HepG2-ACTB-RAB5A 0 | HepG2-CANX-COX4 0 | HepG2-GM130-SQSTM1 0 | HepG2-TP53BP1-CLTA 0 | HepG2-TUBA1B-RELA 0 | WPMY1-ACTB-RAB5A 0 | WPMY1-CANX-COX4 0 | WPMY1-GM130-SQSTM1 0 | WPMY1-TP53BP1-CLTA 0 | WPMY1-TUBA1B-RELA 0

COc1ccc2c(c1O)-c1c(OC)c(OC)cc3c1[C@H](C2)N(C)CC3 [Isocorydine (+)]
inactive: A549-ACTB-RAB5A 0 | A549-CANX-COX4 0 | A549-GM130-SQSTM1 0 | A549-TP53BP1-CLTA 0 | A549-TUBA1B-RELA 0 | HepG2-ACTB-RAB5A 0 | HepG2-CANX-COX4 0 | HepG2-GM130-SQSTM1 0 | HepG2-TP53BP1-CLTA 0 | HepG2-TUBA1B-RELA 0 | WPMY1-ACTB-RAB5A 0 | WPMY1-CANX-COX4 0 | WPMY1-GM130-SQSTM1 0 | WPMY1-TP53BP1-CLTA 0 | WPMY1-TUBA1B-RELA 0
